Sampled rows, rich in hits. Any-hit rate of the full collection: about 11%.
HP1b chromo inh – HTS for Inhibitors of HP1-beta Chromodomain Interactions with Methylated Histone Tails; AlphaScreen HP1-beta / biotin-H3K9me3 peptide binding; Potency, µM (doses to about 114 µM), inactives show top-dose activity change, negative = inhibition, actives largely listed as inhibitors; Chromobox protein homolog 1 (Homo sapiens), P83916; AID 540317, 2011; hit rate 0.56% among 390,000; further: nearly all actives have a fitted effect of over 70% in size
Target sequence (P83916 whole entry, looked up): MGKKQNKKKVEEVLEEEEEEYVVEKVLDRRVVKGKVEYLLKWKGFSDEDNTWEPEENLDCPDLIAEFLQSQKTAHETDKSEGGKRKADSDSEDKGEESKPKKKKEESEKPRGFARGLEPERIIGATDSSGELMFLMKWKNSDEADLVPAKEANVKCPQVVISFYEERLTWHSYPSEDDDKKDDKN
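AlphaScreen: HP1-beta (50 nM) preformed 30 min with biotin-H3(1-18)K9me3 peptide (50 nM) in PBS pH 7.4, 0.01% Tween-20. Compound added for 30 min at RT, then streptavidin donor/nickel chelate acceptor beads (10 ug/mL) for 30 min.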
G9a block – qHTS Assay for Inhibitors of Histone Lysine Methyltransferase G9a; hit rate 8.8% among 350,000; Potency, µM (highest dose often 102 µM), inactives show at the top dose activity, negative = inhibition, most hits filed as inhibitors; G9a H3K9 monomethylation, AlphaScreen, 2 h; further: on the % scale 0 is the no-effect control and ±100 the full control effect; nearly all actives have a fitted effect of over 75% in size
Target sequence (Q96KQ7 913-1193 limits assumed): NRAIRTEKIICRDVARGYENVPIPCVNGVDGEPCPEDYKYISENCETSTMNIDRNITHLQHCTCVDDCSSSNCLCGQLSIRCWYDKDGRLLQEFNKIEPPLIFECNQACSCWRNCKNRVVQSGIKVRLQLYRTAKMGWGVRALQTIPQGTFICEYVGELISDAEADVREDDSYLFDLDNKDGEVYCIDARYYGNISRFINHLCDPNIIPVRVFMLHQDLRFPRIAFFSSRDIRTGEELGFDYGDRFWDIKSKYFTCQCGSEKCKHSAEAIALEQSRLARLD
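G9a (20 nM) was preincubated 15 min with compound, then reacted 2 h at room temperature with 500 nM biotin-H3K9 peptide and 20 µM SAM. Monomethyl-H3K9 detected by AlphaScreen using anti-H3K9me1 antibody.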
BAZ2B inh – qHTS Assay for Inhibitors of BAZ2B; Potency, µM (series often up to 114 µM), for the others: at the highest dose activity change, negative = inhibition, actives largely listed as inhibitors; hit rate 4.4% among 360,000; AID 504333, 2011; AlphaScreen BAZ2B-H3K14Ac peptide displacement; Bromodomain adjacent to zinc finger domain protein 2B (Homo sapiens), Q9UIF8; further: on the % scale 0 is the no-effect control and ±100 the full control effect; nearly all actives have a fitted effect of over 60% in size
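Multi-concentration screen (max 110 uM) measuring displacement of acetylated histone H3 peptide from BAZ2B by AlphaScreen, using 50 nM protein, 50 nM peptide and 10 ug/mL streptavidin donor plus Ni-chelate acceptor beads.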
JMJD2A Tudor – qHTS Assay for Inhibitors of JMJD2A-Tudor Domain; hit rate 4.4% among 390,000; Lysine-specific demethylase 4A (Homo sapiens), O75164; AID 504339, 2011; Potency, µM (doses to about 114 µM), without a hit: top-dose activity change, negative = inhibition, most hits filed as inhibitors; AlphaScreen JMJD2A-Tudor / H3K4me3 peptide binding; further: on the % scale 0 is the no-effect control and ±100 the full control effect; nearly all actives have a fitted effect of over 50% in size
L3MBTL1 block – qHTS Assay for the Inhibitors of L3MBTL1 | Lethal(3)malignant brain tumor-like protein 1 (Homo sapiens), Q9Y468 | AlphaScreen L3MBTL1–H3K9me1 peptide binding | Potency, µM (series often up to 57.1 µM), for inactives: top-dose activity, negative = inhibition, actives largely listed as inhibitors | hit rate 0.66% among 230,000 | AID 485360, 2010; further: on the % scale 0 is the no-effect control and ±100 the full control effect; nearly all actives have a fitted effect of over 60% in size
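Read-out is AlphaScreen signal from streptavidin donor and nickel chelate acceptor beads (10 ug/mL final each) bridging L3MBTL1 (50 nM) and biotinylated K9-monomethylated H3(1-15) peptide (75 nM), after 30 min compound exposure at room temperature.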
Starred values were filed as active, the others as inactive; u = inconclusive; x = no result shown; ! = not active in a repeat; [ ] = dose if it differs, or a comment. The call rests on the fitted dose curve; in most records, active means well fitted inhibition curve with a large enough effect; inconclusive means small, poorly fitted or top-dose-only effect; inactive means no such curve, though single readings can be large or run the other way. Potency means the concentration at half of the fitted maximal effect.

SMILES | HP1b chromo inh | G9a block | BAZ2B inh | JMJD2A Tudor | L3MBTL1 block
O=S(=O)(c1cccc(Cl)c1)N1CCN(c2nc(-c3cccs3)nc3ccccc23)CC1 | 24% | x | x | -7% | x
COc1ccc(CCNC(=O)CCSCc2ccccc2Cl)cc1OC | 16% | 7%[59 µM] | 4% | -8% | x
CCOC(=O)c1ccc2nc(C)cc(Nc3ccc(OC(C)C)cc3)c2c1 | 27% | -39%[59 µM] | -13% | -16% | x
Cc1ccc(NC(=O)c2ccccc2-c2ccccc2C(=O)O)cc1C | 46% | u | u | -6% | 8%
CCN(CC)c1ccc(-c2nc3cnccn3c2NC2CCCC2)cc1 | u | 50µM* | -5% | 79µM* | -2%
CN1C(=O)C(C)(C)c2cc(S(=O)(=O)N3CCCC(C(=O)NCc4ccccc4Cl)C3)ccc21 (stereo unspecified) | 7% | 8% | -3% | -26% | 3%
O=C1NN(c2cccc(Br)c2)C(=O)/C1=C/c1ccc(-c2cc([N+](=O)[O-])ccc2O)o1 | u | -156%[59 µM] | 2.2µM* | u | x
CCOC(=O)c1c(CSc2cccs2)n(C)c2cc(Br)c(O)c(CN(C)C)c12 | u | x | 40µM* | 63µM* | -22%
CC1CC=CC2C1C(=O)N(Cc1ccccc1)C2c1ccc(F)c(/C=C/c2ccccc2)c1 (stereo unspecified) | 29% | x | x | -11% | x
Oc1ccc(C=NNC(=S)Nc2cccnc2)nc1 | 19% | x | x | 10µM* | x
O=S(=O)(O)c1nc2ccccc2n1CCOc1ccccc1 | 21% | 50µM* | -33% | -26% | -3%
COc1cccc(Cc2nc3ccccc3nc2SCC(=O)NCc2ccc(C)cc2)c1 | 30%[57 µM] | 0%[59 µM] | 4% | 4% | x
C/C(CCN1CCc2nc(-c3ccccc3)c(-c3ccccc3)cc2C1)=N\O[C@@H](C)c1cn([C@H](CO)Cc2ccccc2)nn1 | x | 45µM* | u | x | -2%
COc1cc(OC)cc(C(=O)NC(=S)Nc2ccc(Cl)c(C(=O)O)c2)c1 | 7% | 45µM* | u | 89µM* | 1%
CCOc1ccc(C(=S)NC2CCCCC2)cc1OCC | u | 7.9µM* | u | 79µM* | x
CC(C)NCC(O)COc1ccc(CCOCC2CC2)cc1 (stereo unspecified) | 17% | 35µM*! | -1% | -14% | 5%
CC(=O)CSc1ncnc2sc3c(c12)CCC(C)C3 (stereo unspecified) | 51% | 40µM* | 6% | 23% | 10%
COc1ccc(C(=O)NC(=S)NCC2CCCO2)cc1 (stereo unspecified) | 28% | -7%[59 µM] | -23% | -2% | 4%
Fc1ccc(CN2CCCCCC2)c(F)c1 | u | -9%[12.7 µM] | u | u | -4%
O=C(c1ccccc1)N1CCn2c1nc1ccccc12 | 5% | -7%[0.501 µM] | 5% | 56µM* | 7%
O=C(CN1C(=O)C2(SCC(=O)N2c2ccccc2)c2ccccc21)Nc1ccccc1C(F)(F)F (stereo unspecified) | 19% | -6%[59 µM] | 2%[57.1 µM] | -17% | x
Cc1cccc(C)c1NC(=O)c1oc2c(c1C)-c1nn(Cc3ccccc3)cc1CC2 | 2% | -7%[59 µM] | -11% | -8% | x
COc1ccc(CN2CCN(C(=O)CC(C)C)CC2)cc1Br | 27% | 10µM* | u | 79µM* | 5%
CCOc1ccc(C(=S)N2CCN(C)CC2)cc1 | -2% | 40µM* | -19% | -4% | -4%
CCOc1ccccc1CNC(=O)c1ccc2c(c1)sc1nc(-c3cccc(OC)c3)cn12 | 14% | u | -13% | -17% | x
SMILES | HP1b chromo inh | G9a block | BAZ2B inh | JMJD2A Tudor | L3MBTL1 block
Cn1cncc1CNc1ncnc2ccc(-c3ccc4c(c3)OCO4)cc12 | x | x | x | 56µM* | x
COCCn1c(Cc2ccccc2)nnc1SCC(=O)Nc1oc(C)c2c(C)n[nH]c(=O)c12 | 53% | 14µM* | -15% | -13% | 8%
Cc1ccc(C(=O)CSc2nc(C)cc(=O)[nH]2)cc1 | 61% | 50µM* | -3% | -14% | 7%
CCC(C)Sc1cc(-c2nc3cc(C)ccn3c2NC2CCCCC2)ccc1OC (stereo unspecified) | -10% | x | x | 50µM* | -14%
CN1CCN(/N=C/c2ccc(N(C)c3ccccc3)cc2)CC1 | -5% | u | 35µM* | -32% | -9%[11.4 µM]
CCOc1ccc(NC(=O)C(c2ccccn2)N(C(=O)CCl)c2ccc(OCC)cc2)cc1 (stereo unspecified) | -28% | 3.5µM* | u | u | -15%
Cc1cc(OCC(=O)Nc2c(C(=O)c3ccccc3)oc3ccccc23)cc(C)c1Cl | 24% | 5%[59 µM] | -10% | -4% | x
COC(=O)CCNC(=O)Cc1c(C)n(C(=O)c2ccc(Cl)cc2)c2ccc(OC)cc12 | 4% | 50µM* | -20% | -25% | x
Cc1nc(CN(C)c2ncnc3ccc(-c4ccc5c(c4)OCO5)cc23)cs1 | x | x | x | 89µM* | x
Cc1cc[n+](-c2[nH]c(=O)sc2/C=N/NC([S-])=Nc2ccccc2)cc1C | u | 32µM* | u | u | -25%
Cc1cc(C)c(Cn2c3ccccc3c3cnn(CC(=O)NCC(C)c4ccccc4)c(=O)c32)c(C)c1 (stereo unspecified) | 27% | -2%[59 µM] | 1% | -7% | x
Cc1sc2ncn(CC(=O)N(C)c3ccc(C(C)C)cc3)c(=O)c2c1S(=O)(=O)N1CCC(C)CC1 | 11% | -32%[59 µM] | -16% | -28% | x
CCCNC(=O)CN1C(=O)COc2ccc(S(=O)(=O)N3CC(C)CC(C)C3)cc21 (stereo unspecified) | 24% | 32µM* | -1% | -3% | x
CC(C)OCCCN1C(=O)c2[nH]nc(-c3ccccc3O)c2C1c1ccc(OCc2ccccc2)cc1 (stereo unspecified) | 4% | -9%[59 µM] | -30% | u | x
CCOCCOC(=O)c1[nH]c2c(c1C)C(=O)CC(c1ccc(OC)c(OC)c1)C2 (stereo unspecified) | -17% | 9% | -21% | -17% | x
COCCNC(=O)Nc1cc(C(=O)NCc2ccc(C(C)C)cc2)ccc1N1CCCC1 | 18% | -2%[59 µM] | u | -12% | x
O=C(c1cccc(C(=O)N2CCN(c3ncccn3)CC2)c1)N1CCN(c2ncccn2)CC1 | 22% | 19% | 11% | -9% | 3%
CC(C)CCOP(=O)(c1ccc(N(C)C)cc1)C(O)c1ccc(N(C)C)cc1 (stereo unspecified) | -5% | 2.2µM* | u | 7.1µM* | x
O=C(Nc1nc(-c2ccc(Br)cc2)ns1)c1ccccc1F | 40% | -4%[59 µM] | -6% | -10% | x
Cc1ccc(-n2nc(-c3ccco3)cc2C(=O)O)c(C)c1 | -24% | 18µM* | 45µM* | 56µM* | 7.9µM*
CC(=O)c1ccccc1OCC(O)CN1CCN(c2ccccn2)CC1 (stereo unspecified) | 30% | x | -30% | -22% | x
CCOc1ccccc1-n1nnc(-c2nc(-c3ccccc3C)no2)c1C | 62% | 5%[59 µM] | 6% | 13% | x
COc1cccc(CN2CC(C(=O)NC3CCCCCC3)CCC2=O)c1 (stereo unspecified) | 28% | -22% | 2% | -10% | x
COc1ccc(C(c2c(O)cc(C)n(Cc3ccco3)c2=O)N2CCN(c3ccccc3)CC2)cc1 (stereo unspecified) | 22%[57 µM] | u | -16% | -18% | x

Assay outcomes (PubChem BioAssay)
